# Results from PubChem BioAssay AID1851 (National Center for Advancing Translational Sciences (NCATS), 2009).
# Among all 16,000 compounds or so, about 2,600 (16%) were called active. Another 20% or so got no clear call; they are omitted. Calls follow the shape of the dose curve; as a rule, active = well fitted curve in the direction sought with a large enough effect; inconclusive = small, poorly fitted or top-dose-only effect, or effect the other way; inactive = no such curve, though single readings can be large or run the other way. Not all results are given here.
# Target: Cytochrome P450 2D6 (Homo sapiens) (UniProt P10635)
# Assay: Cytochrome panel assay with activity outcomes
# Conditions: recombinant CYP, pro-luciferin dealkylation, luminescence, p450-cyp2d6; series mostly up to 57.1 µM; activity, negative = inhibition: at the top concentration
# % is scaled to controls: 0 for no effect and ±100 for the full control effect.
# Sequence of Cytochrome P450 2D6 (Homo sapiens) (P10635 whole entry, looked up): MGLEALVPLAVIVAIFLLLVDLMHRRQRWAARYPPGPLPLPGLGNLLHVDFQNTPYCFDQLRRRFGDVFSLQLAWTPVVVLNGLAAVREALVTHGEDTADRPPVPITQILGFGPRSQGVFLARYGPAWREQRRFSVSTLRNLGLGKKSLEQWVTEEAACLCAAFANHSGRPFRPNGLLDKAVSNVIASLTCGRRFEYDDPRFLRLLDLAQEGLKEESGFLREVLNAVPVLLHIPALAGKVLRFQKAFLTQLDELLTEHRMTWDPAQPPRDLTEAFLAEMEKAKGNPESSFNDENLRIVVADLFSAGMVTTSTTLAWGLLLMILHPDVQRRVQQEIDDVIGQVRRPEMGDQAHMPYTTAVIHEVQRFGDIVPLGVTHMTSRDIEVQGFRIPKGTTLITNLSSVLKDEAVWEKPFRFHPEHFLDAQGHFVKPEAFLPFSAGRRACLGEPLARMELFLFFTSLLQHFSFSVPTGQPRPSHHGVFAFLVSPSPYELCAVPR
Compound,AC50,"activity, negative = inhibition"
N#Cc1cccc(-c2nc3cnc(Oc4cccc(Cl)c4)nc3n(C3CC3)c2=O)c1,–,-3.68% (inactive)
COc1ccc(C2C(C#N)=C(N)OC3=C2C(=O)CC(C)(C)C3)c([N+](=O)[O-])c1OC (stereo not drawn),–,-0.502% (inactive)
CCCCC(=O)N/N=C(\C)CC(=O)Nc1cc(Cl)ccc1OC,–,-15.1% (inactive)
C=C(C)C1Cc2nc(N)nc(C)c2C1 (stereo not drawn),–,4.24% (inactive)
COc1ccc2[nH]cc(CCNc3cc(-c4ccoc4)ncn3)c2c1,12.6 µM (active),–
Cc1ccccc1/C=C1\OC(=O)c2ccccc21,–,-3.09% (inactive)
CS(=O)(=O)N1CCC2(CC1)CN(Cc1nccs1)C2,–,4.64% (inactive)
FC(F)(F)c1ccccc1-c1ccc2ncnc(NCc3cccnc3)c2c1,1.58 µM (active),–
Cc1ccc(CONC(=O)/N=C/N(C)C)cc1,–,-0.0637% (inactive)
O=C(/C=C/c1cc2c(cc1Br)OCO2)NCc1ccc(Cl)cc1,–,-23.8% (inactive)
CSc1ccccc1N1CCN(C(=O)Nc2ccc3c(c2)NC(=O)CO3)CC1,–,7.94% (inactive)
CC(C)(CO)N1CCN(C(=S)Nc2ccccc2)CC1,–,-13.1% [at 11.4 µM] (inactive)
CCOC(=O)/C(C#N)=C\c1ccc(OCC(=O)Nc2ccc(C)cc2C)c(OC)c1,–,9.89% (inactive)
COc1ccc(/C=C/C(=O)NCc2cn(C)nc2C)cc1COc1ccc(Br)cc1,–,-13.3% (inactive)
CC(=O)Nc1ccc2c(c1)OCCOCCOc1cc(NC(C)=O)ccc1OCCOCCOCCO2,–,-24.6% (inactive)
O=c1c(-c2cc(F)cc(F)c2)nc2cnc(N3CCNCC3)nc2n1Cc1cccs1,–,-1.74% (inactive)
CC1CC2(CCCCC2)N2C(=O)C(=O)c3cccc1c32 (stereo not drawn),7.94 µM (active),–
CCC(C)NC(=O)c1cnn2c(C)c3c(nc12)CCCC3 (stereo not drawn),–,-19.4% (inactive)
O=C(CCc1ccccc1)NCc1cccnc1,–,-16.4% (inactive)
Cc1cnc(CNc2ccnc(-c3c(C)noc3C)n2)cn1,–,-9.71% (inactive)
Cc1cc(C(=O)N[C@H](c2ccccc2)[C@@]2(C)C[C@@H]2[C@@H](C)C(=O)Nc2ccc3ccccc3c2)n(C)n1,0.0398 µM (active),–
CCOC(=O)CC(NC(=O)c1ccco1)c1ccc(OC)cc1 (stereo not drawn),–,-7.1% (inactive)
CC(C)(C)c1ccc(OCC(=O)N/N=C/c2cc(Br)ccc2OC(=O)c2ccco2)cc1,–,28.3% (inactive)
NC(N)=N/N=C(/c1ccccc1)c1ccc(O)cc1O,1.26 µM (active),–
CC(C)C(NS(=O)(=O)c1cccc2nsnc12)C(=O)N1CCc2ccccc2C1 (stereo not drawn),–,-3.17% (inactive)
Cc1ccc(CS(=O)(=O)CCC(=O)NCCCOC(C)C)cc1,–,10.1% (inactive)
O=C(O)c1cc2cc(OCc3ccccc3)ccc2[nH]1,–,-1.31% (inactive)
COc1ccccc1-c1nccc(-n2ccnc2)n1,15.8 µM (active),–
